Data on 57 molecules can be found in PubChem BioAssay AID504462 (Sanford-Burnham Center for Chemical Genomics, 2011).

About 1,700 (0.5%) of roughly 340,000 compounds were called active. Only a selection was taken, and actives are over-represented in it overall. A number with no mark means an inactive call. No stated cut-off is given here; in the data, active means inhibition above about 40%; inactive means the rest.

Sequence of Cysteine protease ATG4B (Homo sapiens) (Q9Y4P1 whole entry, looked up): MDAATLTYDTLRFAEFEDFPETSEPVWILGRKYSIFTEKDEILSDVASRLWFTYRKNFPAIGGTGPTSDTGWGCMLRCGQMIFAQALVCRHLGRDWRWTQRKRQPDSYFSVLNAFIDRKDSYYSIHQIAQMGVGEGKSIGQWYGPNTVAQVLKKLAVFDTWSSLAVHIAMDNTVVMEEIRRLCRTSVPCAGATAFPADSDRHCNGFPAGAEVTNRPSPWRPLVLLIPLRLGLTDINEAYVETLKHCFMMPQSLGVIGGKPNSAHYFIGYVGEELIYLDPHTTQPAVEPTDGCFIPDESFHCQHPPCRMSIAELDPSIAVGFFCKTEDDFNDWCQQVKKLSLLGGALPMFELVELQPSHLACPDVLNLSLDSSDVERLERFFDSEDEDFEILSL

The assay has as its target Cysteine protease ATG4B (Homo sapiens) (UniProt Q9Y4P1). As to the kind of experiment: ATG4B protease inhibitors, primary screen, biochemical, fluorescence, uHTS (AID 504462). Conditions: ATG4B cleavage of LC3-PLA2, NBD-HPC fluorescence, 1 h; at 8.33 µM; active compounds read high.
In the case of `O=C1Nc2cc(Cl)c(Cl)cc2N(O)N1c1ccccc1Cl`, the inhibition is 0.16%. Take `CCOC(=O)c1[nH]c2ccccc2c1N=C(C)N(CC)CC`: the inhibition is -9.79%. With `O=C(COc1ccc(S(=O)(=O)NCc2ccccc2)cc1)N1CCOCC1` the figure was 0.8%; with `Cc1cccc(C(=O)N2CCN(S(=O)(=O)N3CCCCC3)CC2)c1`, 0.43%; with `Cc1cccc(NC(=S)Nc2ccc(Cl)c(Cl)c2)c1`, 41.4% (active). As for `COc1ccc(NC(=O)CSc2nnc(Cc3ccccc3)c(=O)n2N)cc1`, the inhibition is -4.35%. The result for `Cc1cccc(C)c1-n1c(C)cc(/C=C2\C(=O)NN(c3ccccc3)C2=O)c1C` reads 50.9% (active); that for `CC(C)(C)c1ccc(C(=O)NCc2ccco2)cc1`, -10.7%. With `Cc1cccc(C(=O)N2CCc3c([nH]c4ccccc34)C2CC(C)C)n1` (configuration not stated) the figure was -9.03%.

On to `O=C(c1cccs1)N1CCN(Cc2ccc3c(c2)OCO3)CC1`, for which the inhibition was -7.13%. The result for `CCOc1ccc(-n2c(SCC(=O)OC)nc3sc4c(c3c2=O)CCN(C)C4)cc1` reads 5.88%; that for `N#Cc1ccc(Oc2cc(C(F)(F)F)nc(-c3ccccn3)n2)cc1`, -10.2%; that for `CCOC(=O)C(C)Sc1nc2ccccc2c(=O)n1CC1CCCCC1` (configuration not stated), 41.4% (active). Turning to `Cc1nn(CC(=O)Nc2ccc(N(C)C)cc2)c(C)c1[N+](=O)[O-]`, the inhibition is -1.82%. Turning to `COC(=O)N/N=C/c1c[n+]([O-])c2ccccc2[n+]1[O-]`, the inhibition is -2.96%. Turning to `O=C(CSc1ncnc2c1oc1ccccc12)NC1CCCC1`, the inhibition is -1.46%. Regarding `CCC(C)N(C(=O)COC(=O)C1C(C(=O)OC)=C(C)NC(C)=C1C(=O)OC)C1CCS(=O)(=O)C1` (configuration not stated), the inhibition is -4.18%. The result for `Nc1c(N(CCCO)C(=O)C2CCCC2)c(=O)[nH]c(=O)n1Cc1ccccc1` reads 2.96%; that for `CC(=O)c1ccc(S(=O)(=O)NCc2nnnn2-c2ccccc2)cc1`, -3.36%; that for `CCOC(=O)c1c(-c2ccccc2)oc2cc(Br)c(O)c(C=O)c12`, 49.9% (active). With `CC1CCCC(NC(=O)c2cc(-c3ccncc3)nc3ccccc23)C1C` (configuration not stated) the figure was -8.76%; with `O=C(CNC(=O)[C@@H]1Cc2ccccc2CN1)NC1CCCCC1`, -3.14%; with `CCc1nc(N2CCN(C(C)=O)CC2)c2c3c(sc2n1)CCCC3`, 45.4% (active).

As to `COc1cc(OC)cc(C(=O)Nc2ccc(-c3nc4ccccc4o3)c(O)c2)c1`, the inhibition is 1%. The result for `COc1ccc(S(=O)(=O)/N=C2\C=C(NS(=O)(=O)c3ccccc3)C(=O)c3ccccc32)cc1` reads -24.5%; that for `Cc1cccc(C=CC(=O)c2ccc(Cl)cc2)c1`, -4.71%; that for `Cc1cccc(CC(=O)Nc2c3c(nn2-c2cccc(Cl)c2)CS(=O)C3)c1` (configuration not stated), -6.51%. Take `Cc1cccc(C)c1N1CCN(S(=O)(=O)N2CCCCC2)CC1`: the inhibition was 54.5% (active). With `CCNC(=O)c1ccc(OCC(=O)Nc2ccc(F)cc2)c(OC)c1` the figure was 2.31%. `Cc1ccc(C(=O)Nc2c(C#N)c(C)c(C)n2Cc2ccccc2)cc1`: the inhibition was 15.5%. With `O=c1cc(CO)oc(C(Nc2cccc([N+](=O)[O-])c2)c2ccccn2)c1O` (configuration not stated) the figure was -12.1%; with `O=C(N[C@@H](Cc1c[nH]c2ccccc12)C(=O)O)OCC1c2ccccc2-c2ccccc21`, 61.3% (active); with `COc1ccc(CNC(=O)CCCn2nc(C)c([N+](=O)[O-])c2C)cc1`, 4.24%. Take `Cc1cccc(N2CCN(C(c3ccc(N(C)C)cc3)c3nnnn3C(C)(C)C)CC2)c1C` (configuration not stated): the inhibition was -1.38%. With `O=C1c2ccccc2C(=O)N1Cc1cc(-c2ccccc2Cl)no1` the figure was 56.3% (active); with `O=C(COc1ccc(Br)cc1F)NCC1(N2CCCCC2)CCCCC1`, 1.03%. With `CCCCn1c(N)c(N(CCC(C)C)C(=O)CC2OC(=O)c3ccccc32)c(=O)[nH]c1=O` (configuration not stated) the figure was -0.15%. The result for `COC(=O)[C@H](Cc1ccccc1)NC(=O)[C@@H]1C[C@H]1[C@@H](NC(=O)OCc1ccccc1)c1ccccc1` reads 3.57%; that for `Cn1c(SCc2c(F)cccc2Cl)nnc1-c1cnccn1`, -6.8%.

For `O=C1c2ccccc2C(=O)N1CCCc1nc(-c2ccccc2)no1`, the inhibition was 3.08%.

For the molecule `CCOc1ccc(CCNC(=O)COC(=O)CCS(=O)(=O)c2ccc(C)cc2)cc1OCC`, the inhibition is -3.02%. With `COc1ccccc1S(=O)(=O)c1c(C)cc(C)[nH]c1=O` the figure was -5.56%. For `O=C(C(=O)N1CCc2ccccc2C1)c1c[nH]c2ccccc12`, the inhibition was 67% (active). The result for `CCc1ccc(N(CC(=O)Nc2sc3c(c2C(=O)OC)CCCC3)S(C)(=O)=O)cc1` reads -5.39%. The result for `O=C(c1ccc(OC2CCN(C(=O)c3cccnc3)CC2)cc1)N1CCCCCC1` reads 19.9%. As to `CC(C)(C)OC(=O)NCCCCCC(=O)N/N=C/c1coc2ccccc2c1=O`, the inhibition is 14.7%. Take `O=C(c1n[nH]c2c1CCC2)N1CCCC(Nc2cccc(F)c2)C1` (configuration not stated): the inhibition is 5.08%. Turning to `Cc1ccc(N(CC(=O)Nc2cc(C)cc(C)c2)S(=O)(=O)c2cccc3nonc23)cc1`, the inhibition is 12.5%. As for `Cc1ccc(CNC(=O)CCN2C(=O)[C@@H]3Cc4ccccc4CN3C2=O)cc1`, the inhibition was 2.31%. The result for `CCOc1ccc(-n2c(SC(C)C(=O)OC)nc3c(c2=O)SCC3)cc1` (configuration not stated) reads 46.2% (active). The result for `COc1ccccc1Oc1ccc(N/C=C2/CCCC2=O)cc1` reads 1.94%.

Take `Fc1cccc(Cl)c1CSc1ccc(-c2ccco2)nn1`: the inhibition was 41.7% (active). Regarding `O=C1C(=O)N(CC2COc3ccccc3O2)c2ccccc21` (configuration not stated), the inhibition is 72.1% (active). With `COc1cc2ccccc2cc1C(=O)Nc1ccccc1C` the figure was -2.98%.

For the molecule `CCOC(=O)c1c(-c2ccccc2)oc2cc(Br)c(O)cc12`, the inhibition was -6.47%. With `Cc1c(Cl)c([N+](=O)[O-])nn1CCCC(=O)NC(C)c1ccccc1` (configuration not stated) the figure was 19.6%. The result for `O=C(O)CCn1cc(/C=C/C(=O)c2ccc(Cl)cc2)c(-c2cccc(Br)c2)n1` reads 53.3% (active).

By inhibition is commonly meant the change of the read-out against control, counted positive when it falls.
